For 5 compounds, outcome and AC50 results are on record in PubChem BioAssay (EPA / NIEHS).

Read-out in experiment [1]: Tissue Factor, F3 (gene 2152)
As to the kind of experiment: BSK_CASM3C_TissueFactor: BioMAP Diversity Plus: CASM3C Assay for Tissue Factor Biomarker Activity (AID 2283052).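 Also: cell surface tissue factor protein level read by ELISA.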 As to conditions: primary human coronary artery smooth muscle cells; actives raise or lower the signal.

Read-out in experiment [2]: Interferon-gamma inducible Protein 10 (IP10), CXCL10 (gene 3627)
The experiment is described as follows: BSK_hDFCGF_IP10: BioMAP Diversity Plus: hDFCGF Assay for Interferon-gamma inducible Protein 10 (IP10) Biomarker Activity (AID 2283053). As to conditions: primary human foreskin fibroblasts; actives raise or lower the signal. The gist of the method: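 Primary foreskin fibroblasts, human; 24 h compound exposure; IP-10 by ELISA; bidirectional fit vs DMSO.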

Read-out in experiment [3]: Urokinase-type plasminogen activator receptor (uPAR), PLAUR (gene 5329)
As to the kind of experiment: BSK_CASM3C_uPAR: BioMAP Diversity Plus: CASM3C Assay for Urokinase-type plasminogen activator receptor (uPAR) Biomarker Activity (AID 2283054).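 Also: cell-surface uPAR protein level quantified by ELISA.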 As to conditions: primary human coronary artery smooth muscle cells; actives raise or lower the signal.

Read-out in experiment [4]: Vascular cell adhesion molecule 1 (VCAM1), VCAM1 (gene 7412)
As to the kind of experiment: BSK_CASM3C_VCAM1: BioMAP Diversity Plus: CASM3C Assay for Vascular cell adhesion molecule 1 (VCAM1) Biomarker Activity (AID 2283055).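 Also: VCAM-1 protein level quantified by ELISA on the cells.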 As to conditions: primary human coronary artery smooth muscle cells; actives raise or lower the signal.

Read-out in experiment [5]: Collagen III, COL3A1 (gene 1281)
As to the kind of experiment: BSK_hDFCGF_CollagenIII: BioMAP Diversity Plus: hDFCGF Assay for Collagen III Biomarker Activity (AID 2283056). To be noted: primary human foreskin fibroblasts; actives raise or lower the signal. In outline: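 hDFCGF primary human dermal fibroblasts; 24 h chemical exposure; collagen III by ELISA; bidirectional curve fit vs DMSO baseline (gain or loss of signal).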

Read-out in experiment [6]: Epidermal growth factor receptor (EGFR), EGFR (gene 1956)
As to the kind of experiment: BSK_hDFCGF_EGFR: BioMAP Diversity Plus: hDFCGF Assay for Epidermal growth factor receptor (EGFR) Biomarker Activity (AID 2283057). To be noted: primary human foreskin fibroblasts; actives raise or lower the signal. In outline:
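hDFCGF system, primary human foreskin fibroblasts; compound 24 h; EGFR measured by ELISA; DMSO = negative control/baseline; bidirectional fitting.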

Read-out in experiment [7]: Interleukin-8 (IL8), CXCL8 (gene 3576)
The experiment is described as follows: BSK_hDFCGF_IL8: BioMAP Diversity Plus: hDFCGF Assay for Interleukin-8 (IL8) Biomarker Activity (AID 2283058). To be noted: primary human foreskin fibroblasts; actives raise or lower the signal. In outline:
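ELISA read-out of IL-8 from primary human foreskin fibroblast cultures taken 24 h after dosing; values are bidirectional fits relative to DMSO vehicle.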

Experiment [8] can be described thus: BSK_hDFCGF_Proliferation: Cell Proliferation Assessment in the BioMAP Diversity Plus: hDFCGF Assay (AID 2283059).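 Also: curves fitted for both rise and fall of signal versus DMSO baseline.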 To be noted: primary human foreskin fibroblasts. In outline:
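This proliferation readout used SRB total-protein staining of human foreskin fibroblasts […], normalized to DMSO with bidirectional curve fitting.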

Read-out in experiment [9]: Macrophage colony-stimulating factor (MCSF), CSF1 (gene 1435)
The experiment is described as follows: BSK_hDFCGF_MCSF: BioMAP Diversity Plus: hDFCGF Assay for Macrophage colony-stimulating factor (MCSF) Biomarker Activity (AID 2283060). As to conditions: primary human foreskin fibroblasts; actives raise or lower the signal. In outline:
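ELISA read-out of M-CSF in human dermal foreskin fibroblast cultures, 24 h after chemical dosing; gain or loss of signal fitted bidirectionally relative to DMSO baseline.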

Experiment [10] can be described thus: BSK_hDFCGF_SRB: Viability Assessment in the BioMAP Diversity Plus: hDFCGF Assay (AID 2283061).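 Also: cells exposed to compound for 24 h before the read.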 As to conditions: primary human foreskin fibroblasts. In outline: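 Primary human foreskin fibroblasts; 24 h post-dose; fixed 10% TCA, stained 0.1% SRB, A560 read; total protein as overt cytotoxicity measure; curves fit bidirectionally vs DMSO control.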
Read-out in experiment [11]: TIMP metallopeptidase inhibitor 1 (TIMP1), TIMP1 (gene 7076)
The experiment is described as follows: BSK_hDFCGF_TIMP1: BioMAP Diversity Plus: hDFCGF Assay for TIMP metallopeptidase inhibitor 1 (TIMP1) Biomarker Activity (AID 2283062). As to conditions: primary human foreskin fibroblasts; actives raise or lower the signal. The gist of the method: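 ELISA readout of TIMP-1 from human dermal foreskin fibroblast cultures 24 h post-dosing. Curves were fitted in both directions against DMSO baseline, with SRB total-protein staining in parallel cultures as a cytotoxicity check.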

Read-out in experiment [12]: Monokine induced gamma interferon (MIG), CXCL9 (gene 4283)
The experiment is described as follows: BSK_hDFCGF_MIG: BioMAP Diversity Plus: hDFCGF Assay for Monokine induced gamma interferon (MIG) Biomarker Activity (AID 2283063). To be noted: primary human foreskin fibroblasts; actives raise or lower the signal. In outline:
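Fibroblasts (human foreskin, primary) dosed, 24 h, MIG by ELISA; fit bidirectional vs DMSO.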

Read-out in experiment [13]: Matrix Metallopeptidase 1 (MMP1), MMP1 (gene 4312)
As to the kind of experiment: BSK_hDFCGF_MMP1: BioMAP Diversity Plus: hDFCGF Assay for Matrix Metallopeptidase 1 (MMP1) Biomarker Activity (AID 2283064). As to conditions: primary human foreskin fibroblasts; actives raise or lower the signal. The gist of the method:
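Primary human foreskin fibroblasts in the hDFCGF system were dosed with test chemical, and MMP1 was measured by ELISA 24 h later. Values come from bidirectional curve fitting against the DMSO baseline.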

Read-out in experiment [14]: Vascular cell adhesion molecule 1 (VCAM1), VCAM1 (gene 7412)
The experiment is described as follows: BSK_hDFCGF_VCAM1: BioMAP Diversity Plus: hDFCGF Assay for Vascular cell adhesion molecule 1 (VCAM1) Biomarker Activity (AID 2283065).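 As to AC50: VCAM-1 protein level quantified by ELISA after 24 h chemical exposure.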 To be noted: primary human foreskin fibroblasts; actives raise or lower the signal. In outline: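 ELISA read-out of VCAM-1 on human skin fibroblasts, 24 h post-dose; gain or loss of signal fitted bidirectionally against DMSO baseline.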

Read-out in experiment [15]: Plasminogen activator inhibitor-1 (PAI1), SERPINE1 (gene 5054)
As to the kind of experiment: BSK_hDFCGF_PAI1: BioMAP Diversity Plus: hDFCGF Assay for Plasminogen activator inhibitor-1 (PAI1) Biomarker Activity (AID 2283066). To be noted: primary human foreskin fibroblasts; actives raise or lower the signal. In outline:
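Primary dermal fibroblasts (human foreskin), hDFCGF system; compound 24 h; PAI-1 by ELISA; bidirectional fit vs DMSO control.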

Read-out in experiment [16]: Interferon-gamma inducible Protein 10 (IP10), CXCL10 (gene 3627)
As to the kind of experiment: BSK_KF3CT_IP10: BioMAP Diversity Plus: KF3CT Assay for Interferon-gamma inducible Protein 10 (IP10) Biomarker Activity (AID 2283068). To be noted: primary human keratinocytes with fibroblasts; actives raise or lower the signal. In outline:
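Signal is secreted/surface IP-10 by ELISA in a human primary skin co-culture of keratinocytes and foreskin fibroblasts, taken 24 h post-dosing; DMSO served as negative control.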

The nature of experiment [17]: BSK_KF3CT_SRB: Viability Assessment in the BioMAP Diversity Plus: KF3CT Assay (AID 2283069).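 Also: total protein by sulforhodamine B staining as a cytotoxicity measure; read 24 h after compound addition.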 As to conditions: primary human keratinocytes with fibroblasts. In outline:
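Human primary keratinocyte plus foreskin fibroblast co-culture exposed to chemicals for 24 h. Total protein measured by 0.1% sulforhodamine B staining after 10% TCA fixation, read at 560 nm; bidirectional fitting versus DMSO baseline.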

Read-out in experiment [18]: Interleukin-1 alpha (IL1a), IL1A (gene 3552)
The experiment is described as follows: BSK_KF3CT_IL1a: BioMAP Diversity Plus: KF3CT Assay for Interleukin-1 alpha (IL1a) Biomarker Activity (AID 2283070). To be noted: primary human keratinocytes with fibroblasts; actives raise or lower the signal. The gist of the method:
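Human keratinocyte plus foreskin fibroblast primary co-culture, sampled 24 h after chemical dosing. IL-1a measured by ELISA; responses fitted bidirectionally against DMSO baseline (negative control), so gain or loss of signal both count.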

Read-out in experiment [19]: TIMP metallopeptidase inhibitor 2 (TIMP2), TIMP2 (gene 7077)
The experiment is described as follows: BSK_KF3CT_TIMP2: BioMAP Diversity Plus: KF3CT Assay for TIMP metallopeptidase inhibitor 2 (TIMP2) Biomarker Activity (AID 2283071). As to conditions: primary human keratinocytes with fibroblasts; actives raise or lower the signal. In outline:
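Cells: human keratinocytes co-cultured with foreskin fibroblasts. Treat with chemical, 24 h. Measure TIMP-2 by ELISA; fit curves bidirectionally vs DMSO baseline.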

Read-out in experiment [20]: Intercellular Adhesion Molecule 1 (ICAM1), ICAM1 (gene 3383)
As to the kind of experiment: BSK_KF3CT_ICAM1: BioMAP Diversity Plus: KF3CT Assay for Intercellular Adhesion Molecule 1 (ICAM1) Biomarker Activity (AID 2283067). As to conditions: primary human keratinocytes with fibroblasts; actives raise or lower the signal. The gist of the method:
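ELISA readout of ICAM-1; KF3CT human skin co-culture (keratinocytes + foreskin fibroblasts), 24 h post-dose; gain/loss fit vs DMSO baseline.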

The source made the active and inactive calls. The calls were made as follows: active = hit-call score of the fitted dose curve at least 0.9, where 1 is the maximum; inactive = score below 0.9.

`CCOc1cccc(C2(N3CCN(c4ccccc4)CC3)CCC(C)CC2)c1` (stereo not given): the outcome in experiment [1], in experiment [2], in experiment [3], in experiment [4], in experiment [5] and in [6] was inactive. Also, the result in experiment [7], in experiment [8], in [9], in experiment [10], in experiment [11] and in experiment [12] was inactive. For the same compound, the outcome in [13], in experiment [14], in experiment [15], in [16], in experiment [17] and in [18] was inactive. For the same compound, the outcome in [19] was inactive.

For `CN(C)C(=O)Nc1ccc(Cl)cc1`, the outcome in [1], in experiment [2], in experiment [3], in experiment [4], in [5] and in [6] was inactive. In addition, the result in [7], in experiment [8], in experiment [9], in experiment [10], in experiment [11] and in experiment [12] was inactive. The outcome in experiment [13], in experiment [14], in experiment [15], in [16], in experiment [17] and in [18] was inactive. For the same compound, the outcome in experiment [19] was inactive.

Regarding `CNC(=O)Oc1cccc2c1OC(C)(C)C2`, the outcome in [1], in experiment [2], in [3], in experiment [4], in experiment [5] and in experiment [6] was inactive. For the same compound, the outcome in experiment [7], in experiment [8], in experiment [9], in [10], in [11] and in experiment [12] was inactive. In addition, the outcome in [13], in experiment [14], in [15], in [16], in experiment [17] and in experiment [18] was inactive. Further, in experiment [19], the outcome was inactive.

Turning to `Clc1ccc(C(c2ccc(Cl)cc2)C(Cl)(Cl)Cl)cc1`, the AC50 was 33.2 µM (active) in [1]; 14.1 µM (active) in [2]; 20 µM (active) in experiment [3]; 20 µM (active) in experiment [4]; 27.3 µM (active) in [7]; 5.38 µM (active) in experiment [8]. The AC50 in [9] is 10.9 µM (active); in [10], 10.6 µM (active); in experiment [11], 13 µM (active); in experiment [12] it was 15.8 µM (active); in experiment [13], 14.8 µM (active); in experiment [14] it was 9.94 µM (active). The AC50 is 8.38 µM (active) in [15]; 27.7 µM (active) in experiment [20]; 16.3 µM (active) in [16]; 18.7 µM (active) in experiment [17]; 25.1 µM (active) in experiment [18]; 11.7 µM (active) in experiment [19]. In addition, in experiment [6], the outcome was inactive.

As to `c1ccc2c(c1)oc1ccccc12`, the outcome in experiment [1], in experiment [2], in experiment [3], in experiment [4], in experiment [5] and in [6] was inactive. Moreover, the result in experiment [7], in [8], in experiment [9], in experiment [10], in [12] and in experiment [13] was inactive. In addition, the result in [14], in experiment [15], in experiment [20], in experiment [16], in experiment [17] and in experiment [18] was inactive. Also, the outcome in experiment [19] was inactive.
